Experimental data reported in PubChem BioAssay (EPA / NIEHS).
Where “and” joins values, the source holds several entries; their conditions need not be identical. Identical values can stand only once. Records with an inconclusive call do not appear. Calls of active or inactive are those of the source. Rule for the calls, unless noted: active = hit-call score of the fitted dose curve at least 0.9, where 1 is the maximum; inconclusive = response in the unintended direction; inactive = score below 0.9.

Legend:
[1] = target: Nucleoli Translocation, AR (gene 367) (UniProt P10275); experiment: UPITT_HCI_U2OS_AR_TIF2_Nucleoli_Antagonist: University of Pittsburgh U2OS Androgen Receptor-Transcriptional Intermediary Factor 2 (AR-TIF2) Antagonism High Content Imaging Assay for Nucleoli Translocation (AID 2283997)
Method in brief: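 An antagonist-mode imaging screen: engineered U2OS (AR-RFP, TIF2-GFP) exposed to 20 uM compound, 0.2% DMSO. Activity reflects nucleolar red fluorescence change relative to DHT baseline.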

[2] = target: Nucleoli Translocation, AR (gene 367) (UniProt P10275); experiment: UPITT_HCI_U2OS_AR_TIF2_Nucleoli_Agonist: University of Pittsburgh U2OS Androgen Receptor-Transcriptional Intermediary Factor 2 (AR-TIF2) Agonism High Content Imaging Assay for Nucleoli Translocation (AID 2283998)
Method in brief: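 Red-tagged human androgen receptor co-expressed with GFP-tagged TIF2 serves as the binding reporter. Primary testing used 20 uM final (0.2% DMSO); follow-up dose response covered 0.195 to 50 uM final (0.5% DMSO).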

[3] = target: Ratio of Nucleoli Translocation and Cytoplasm, AR (gene 367) (UniProt P10275); experiment: UPITT_HCI_U2OS_AR_TIF2_Nucleoli_Cytoplasm_Ratio_Antagonist: University of Pittsburgh U2OS Androgen Receptor-Transcriptional Intermediary Factor 2 (AR-TIF2) Antagonism High Content Imaging Assay for Ratio of Nucleoli Translocation and Cytoplasm (AID 2283999);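 note: antagonists lower the DHT-driven ratio of nucleolar to cytoplasmic red signal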
Method in brief: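 Compounds were added to U2OS cells carrying red-fluorescent AR and green-fluorescent TIF2, first at 20 uM, with hits confirmed in triplicate and titrated from 0.195 to 50 uM. Nucleolar versus cytoplasmic AR-RFP fluorescence was then quantified by imaging, with analysis relative to DHT.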

DIO1 (gene 1733) = experiment: CCTE_GLTED_hDIO1: CCTE's human Deiodinase 1 (DIO1) Inhibition Assay, Great Lakes Toxicology and Ecology Division (GLTED) Lab (AID 2283987);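 note: isolated human DIO1 enzyme in a cell-free setup rather than cells; enzyme activity read as free iodide liberated from substrate via Sandell-Kolthoff colorimetry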
Method in brief: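 Cell-free hDIO1 assay, triplicate plates. Absorbance of the Sandell-Kolthoff reaction reports enzyme-liberated iodide; iodinated chemicals or nitrite, iron and thiocyanate may interfere.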

[4] = CCTE_Harrill_HTTr_Apoptosis_DMEM_6hr: (Pilot) CCTE's 6-hour Apoptosis Assessment for the High-Throughput Transcriptomics (HTTr) Platform, in MCF-7 cells cultured in DMEM + 10% fetal bovine serum, Harrill Lab (AID 2283981; active = hit-call score of the fitted dose curve at least 0.9, where 1 is the maximum; inactive = score below 0.9)
Method in brief: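 MCF-7 cells grown in DMEM + 10% FBS were exposed for 6 hours to an eight-point dilution series. CellEvent Caspase 3/7 Green signal was imaged; activity fitted bidirectionally against DMSO.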

[5] = CCTE_Harrill_HTTr_Apoptosis_DMEM_12hr: (Pilot) CCTE's 12-hour Apoptosis Assessment for the High-Throughput Transcriptomics (HTTr) Platform, in MCF-7 cells cultured in DMEM + 10% fetal bovine serum, Harrill Lab (AID 2283982; active = hit-call score of the fitted dose curve at least 0.9, where 1 is the maximum; inactive = score below 0.9)
Method in brief: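 Caspase-3/7 activity was measured by high-content imaging (CellEvent Caspase 3/7 Green) after a 12-hour exposure of MCF-7 cells grown in DMEM with 10% FBS. Eight-point concentration series, fitted bidirectionally against vehicle.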

[6] = CCTE_Harrill_HTTr_Apoptosis_DMEM_24hr: (Pilot) CCTE's 24-hour Apoptosis Assessment for the High-Throughput Transcriptomics (HTTr) Platform, in MCF-7 cells cultured in DMEM + 10% fetal bovine serum, Harrill Lab (AID 2283983; active = hit-call score of the fitted dose curve at least 0.9, where 1 is the maximum; inactive = score below 0.9)
Method in brief: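 Caspase-3/7 activity read by high-content imaging (CellEvent Green reagent) 24 h after dosing. MCF-7 cells grown in DMEM with 10% FBS received an eight-point concentration series; fits were bidirectional versus DMSO.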

[7] = CCTE_Harrill_HTTr_Apoptosis_PRF_DMEM_6hr: (Pilot) CCTE's 6-hour Apoptosis Assessment for the High-Throughput Transcriptomics (HTTr) Platform, in MCF-7 cells cultured phenol red-free DMEM + 10% charcoal-stripped fetal bovine serum, Harrill Lab (AID 2283984; active = hit-call score of the fitted dose curve at least 0.9, where 1 is the maximum; inactive = score below 0.9)
Description: (§1) This is a cell-based assay that evaluates apoptosis using high content imaging to evaluate activation of caspase-3/7 using the CellEvent Caspase 3/7 Green detection reagent in 384-well format.One of seven assay components measured from the CCTE_Harrill_HTTr_Apoptosis assay. This was part of a pilot experiment. This is a cell-based assay that evaluates apoptosis in MCF-7 cells cultured in phenol red-free DMEM + 10% charcoal-stripped fetal bovine serum. High content imaging is used to evaluate activation of caspase-3/7 using the CellEvent Caspase 3/7 Green detection reagent. Measurements are taken at 6 hours after chemical dosing in 384-well format.The assay component endpoint CCTE_Harrill_HTTr_Apoptosis_PRF_DMEM_6hr was analyzed with bidirectional fitting relation to DMSO as the negative control and baseline of activity. Using a type of viability reporter, gain-of-signal activity can be used to evaluate activation of caspase-3/7 using the CellEvent Caspase 3/7 Green detection reagent to understand changes in apoptosis. To generalize the intended target to other relatable targets, this assay endpoint is annotated to cell cycle, where the subfamily is apoptosis.
Chemicals were tested in MCF7 cells in an eight point dilution series with a six hour exposure duration.

[8] = CCTE_Harrill_HTTr_Apoptosis_PRF_DMEM_12hr: (Pilot) CCTE's 12-hour Apoptosis Assessment for the High-Throughput Transcriptomics (HTTr) Platform, in MCF-7 cells cultured in phenol red-free DMEM + 10% charcoal-stripped fetal bovine serum, Harrill Lab (AID 2283985; active = hit-call score of the fitted dose curve at least 0.9, where 1 is the maximum; inactive = score below 0.9)
Description: as §1, with “12” for “6”, “CCTE_Harrill_HTTr_Apoptosis_PRF_DMEM_12hr” for “CCTE_Harrill_HTTr_Apoptosis_PRF_DMEM_6hr”
Chemicals were tested in MCF7 cells in an eight point dilution series with a twelve hour exposure duration.

[9] = CCTE_Harrill_HTTr_Apoptosis_PRF_DMEM_24hr: (Pilot) CCTE's 24-hour Apoptosis Assessment for the High-Throughput Transcriptomics (HTTr) Platform, in MCF-7 cells cultured in phenol red-free DMEM + 10% charcoal-stripped fetal bovine serum, Harrill Lab (AID 2283986; active = hit-call score of the fitted dose curve at least 0.9, where 1 is the maximum; inactive = score below 0.9)
Method in brief: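 Eight concentrations tested for 24 h on MCF-7 grown in charcoal-stripped serum, phenol red-free DMEM. High content imaging of CellEvent Caspase 3/7 Green signal gives apoptosis read-out, fitted both ways relative to DMSO.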

Sequence of Ratio of Nucleoli Translocation and Cytoplasm, AR (gene 367) (P10275 whole entry, looked up): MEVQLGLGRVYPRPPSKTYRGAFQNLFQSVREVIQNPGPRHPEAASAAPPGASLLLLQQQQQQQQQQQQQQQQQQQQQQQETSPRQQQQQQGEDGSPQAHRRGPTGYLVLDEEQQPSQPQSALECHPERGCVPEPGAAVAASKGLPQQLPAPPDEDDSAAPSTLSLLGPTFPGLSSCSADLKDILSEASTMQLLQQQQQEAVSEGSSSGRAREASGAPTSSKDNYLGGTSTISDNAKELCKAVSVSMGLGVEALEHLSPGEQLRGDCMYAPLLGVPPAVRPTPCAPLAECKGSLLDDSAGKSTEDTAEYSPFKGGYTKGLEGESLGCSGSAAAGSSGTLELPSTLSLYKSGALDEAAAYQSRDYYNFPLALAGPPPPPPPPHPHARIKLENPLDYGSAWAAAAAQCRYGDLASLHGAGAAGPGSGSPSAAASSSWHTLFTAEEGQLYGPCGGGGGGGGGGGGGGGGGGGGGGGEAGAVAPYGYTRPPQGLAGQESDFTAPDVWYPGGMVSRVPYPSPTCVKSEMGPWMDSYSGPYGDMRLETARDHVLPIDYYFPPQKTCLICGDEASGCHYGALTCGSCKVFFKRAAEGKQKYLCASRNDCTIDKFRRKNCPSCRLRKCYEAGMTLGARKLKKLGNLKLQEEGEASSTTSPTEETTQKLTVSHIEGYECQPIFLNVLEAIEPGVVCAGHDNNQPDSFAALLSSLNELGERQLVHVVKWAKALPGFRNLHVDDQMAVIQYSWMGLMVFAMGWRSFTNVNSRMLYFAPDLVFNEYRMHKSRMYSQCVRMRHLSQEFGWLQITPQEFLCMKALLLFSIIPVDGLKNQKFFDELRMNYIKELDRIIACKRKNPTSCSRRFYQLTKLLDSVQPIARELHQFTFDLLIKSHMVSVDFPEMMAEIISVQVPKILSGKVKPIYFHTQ
Sequence of Nucleoli Translocation, AR (gene 367) (P10275 whole entry, looked up): as above

## CN(CCCC(=O)c1cccnc1)N=O
[1]
  outcome: inactive
[2]
  outcome: inactive
[3]
  outcome: inactive

## COP(=O)(OC)O/C(=C\Cl)c1cc(Cl)c(Cl)cc1Cl
DIO1 (gene 1733)
  AC50: 48.7 µM (active)
[1]
  AC50: 50 µM (active)
[2]
  outcome: inactive
[3]
  outcome: inactive

## CCSC(C)CC1CC(=O)C(C(CC)=NOC/C=C/Cl)=C(O)C1 (stereo not given)
[1]
  outcome: inactive
[2]
  outcome: inactive
[3]
  outcome: inactive

## O=c1[nH]c(=O)[nH]c(=O)[nH]1
[1]
  outcome: inactive
[2]
  outcome: inactive
[3]
  outcome: inactive

## CC(=O)[O][Hg][c]1ccccc1
[1]
  AC50: 0.29 µM (active)
[2]
  outcome: inactive
[3]
  AC50: 0.424 µM (active)

## CCC1(c2ccc(N)cc2)CCC(=O)NC1=O (stereo not given)
[1]
  outcome: inactive
[3]
  outcome: inactive

## CCC(=O)C(CC(C)N(C)C)(c1ccccc1)c1ccccc1 (stereo not given)
[1]
  outcome: inactive
[2]
  outcome: inactive
[3]
  outcome: inactive

## O=C(O)C(F)(F)C(F)(F)C(F)(F)C(F)(F)C(F)(F)C(F)(F)C(F)(F)C(F)(F)C(F)(F)C(F)(F)F
DIO1 (gene 1733)
  AC50: 157 µM (active) and 18 µM (active)

## O=C1C(Cl)=C(Cl)C(=O)c2ccccc21
DIO1 (gene 1733)
  AC50: 20 µM (active)

## COP(=O)(OC)OC
[1]
  outcome: inactive
[2]
  outcome: inactive
[3]
  outcome: inactive

## CCCCCCCCc1ccc(O)cc1
DIO1 (gene 1733)
  AC50: 57.1 µM (active)
[3]
  outcome: inactive

## Cl/C=C\C[N+]12CN3CN(CN(C3)C1)C2
[1]
  AC50: 50 µM (active)
[2]
  outcome: inactive
[3]
  AC50: 50 µM (active)

## CC(C)(c1ccc(OCC2CO2)cc1)c1ccc(OCC2CO2)cc1 (stereo not given)
DIO1 (gene 1733)
  AC50: 1.37 µM (active)
[1]
  AC50: 50 µM (active)
[2]
  outcome: inactive
[3]
  AC50: 38.1 µM (active)

## c1cc[c]([Hg][c]2ccccc2)cc1
[1]
  AC50: 70.3 µM (active)
[2]
  outcome: inactive
[3]
  AC50: 85.1 µM (active)

## CC(C)CCCCCCOC(=O)c1ccccc1C(=O)OCCCCCCC(C)C
[1]
  outcome: inactive

## COP(=S)(OC)Oc1cc(Cl)c(Cl)cc1Cl
[1]
  outcome: inactive
[2]
  outcome: inactive
[3]
  outcome: inactive

## C[C@H]1O[C@@H](O[C@H]2[C@@H](O)C[C@H](O[C@H]3[C@@H](O)C[C@H](O[C@H]4CC[C@@]5(C)[C@H](CC[C@@H]6[C@@H]5CC[C@]5(C)[C@@H](C7=CC(=O)OC7)CC[C@]65O)C4)O[C@@H]3C)O[C@@H]2C)C[C@H](O)[C@@H]1O
[1]
  AC50: 8.23 µM (active) and 5.95 µM (active)
[2]
  outcome: inactive
[3]
  outcome: inactive

## CC(C)(C)CC(C)(C)c1ccc(O)cc1
DIO1 (gene 1733)
  AC50: 90.7 µM (active)
[3]
  outcome: inactive

## ClC1(Cl)C2(Cl)C3(Cl)C4(Cl)C(Cl)(Cl)C5(Cl)C3(Cl)C1(Cl)C5(Cl)C24Cl (stereo not given)
[1]
  outcome: inactive

## CCOP(=S)(OCC)Oc1nc(Cl)c(Cl)cc1Cl
[1]
  AC50: 50 µM (active)
[2]
  outcome: inactive
[3]
  outcome: inactive

## CC12CC1(C)C(=O)N(c1cc(Cl)cc(Cl)c1)C2=O (stereo not given)
[1]
  AC50: 0.134 µM (active)
[2]
  outcome: inactive
[3]
  outcome: inactive

## Clc1ccc(COC(Cn2ccnc2)c2ccc(Cl)cc2Cl)cc1 (stereo not given)
[1]
  AC50: 10.1 µM (active)
[2]
  AC50: 50 µM (active)
[3]
  outcome: inactive

## C=CC(=O)OCCCCCC(C)C
DIO1 (gene 1733)
  AC50: 30.8 µM (active)
[1]
  outcome: inactive
[2]
  outcome: inactive
[3]
  outcome: inactive

## Cc1ccc2ccccc2c1C
[1]
  outcome: inactive
[2]
  outcome: inactive
[3]
  outcome: inactive

## C=CCc1ccc(OC)cc1
[1]
  outcome: inactive
[3]
  outcome: inactive

## Cc1ccccc1C(=O)Nc1cccc(OC(C)C)c1
[1]
  outcome: inactive
[2]
  outcome: inactive
[3]
  outcome: inactive

## O=[N+]([O-])c1ccc(O)c([N+](=O)[O-])c1
[1]
  outcome: inactive
[3]
  outcome: inactive

## COP(=S)(OC)Oc1ccc(Sc2ccc(OP(=S)(OC)OC)cc2)cc1
DIO1 (gene 1733)
  AC50: 1.19 µM (active)
[1]
  outcome: inactive
[2]
  outcome: inactive
[3]
  outcome: inactive

## CCC(C)(C)c1ccc(O)c(C(C)(C)CC)c1
DIO1 (gene 1733)
  AC50: 46.1 µM (active)

## CC(C)c1cccc(C(C)C)c1O
[1]
  outcome: inactive
[2]
  outcome: inactive
[3]
  outcome: inactive

## O=C1C2(Cl)C3(Cl)C4(Cl)C(Cl)(Cl)C5(Cl)C3(Cl)C1(Cl)C5(Cl)C24Cl (stereo not given)
[1]
  AC50: 13.3 µM (active)
[2]
  AC50: 12.7 µM (active)
[3]
  AC50: 13.7 µM (active)

## C[C@H]1CCCC(=O)CCC/C=C/c2cc(O)cc(O)c2C(=O)O1
[1]
  AC50: 6.39 µM (active)
[2]
  AC50: 80.6 µM (active)

## C[C@@H]1C[C@@H]([C@H](O)CC2CC(=O)NC(=O)C2)C(=O)[C@@H](C)C1
[4]
  outcome: inactive
[5]
  outcome: inactive
[6]
  outcome: inactive
[7]
  outcome: inactive
[8]
  outcome: inactive
[9]
  outcome: inactive
